The values below come from PubChem BioAssay (NCI).

The panel holds about 83,000 compounds, 20% with a hit somewhere; the sample as a whole holds those more often.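 For each line, cells grew in 96-well plates with the test compound present at a single concentration for 48 hours.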 A number with no mark means an inactive call. The source made the active and inactive calls. Rule for the calls: active = growth percent below 10; inactive = the rest.

What all share (assay): NCI-60 one-dose screen, 48 h (100 = growth as untreated, 0 = no growth, -100 = all killed)
The subject of one test is SR leukemia. The settings on record: 10 µM unless noted.
Another test relates to OVCAR-8 ovarian. To be noted: 10 µM unless noted.
The test system of another test is OVCAR-4 ovarian. The settings on record: 10 µM.
The subject of the next test is IGROV1 ovarian. The settings on record: 10 µM unless noted.
A further test relates to OVCAR-3 ovarian. The settings on record: 10 µM unless noted.
The test system of another test is HS 578T breast. The settings on record: 10 µM unless noted.
A further test deals with NCI/ADR-RES ovarian. To be noted: 10 µM unless noted.
The test system of a further test is T-47D breast. The settings on record: 10 µM unless noted.
In the next test the test system is BT-549 breast. To be noted: 10 µM unless noted.
For another test, the system named is MDA-MB-435 melanoma. To be noted: 10 µM unless noted.
The test system of a further test is SW-620 colon. To be noted: 10 µM unless noted.
The test system of another test is MCF7 breast. To be noted: 10 µM unless noted.
A further test deals with HCT-116 colon. To be noted: 10 µM unless noted.
Another test relates to HCC-2998 colon. The settings on record: 10 µM unless noted.
A further test has as its system KM12 colon. To be noted: 10 µM unless noted.
The subject of a further test is SK-OV-3 ovarian. The settings on record: 10 µM unless noted.
A further test concerns OVCAR-5 ovarian. The settings on record: 10 µM unless noted.

For the molecule `CC(C)(C)OC(=O)N1C=C/C(=C\Cn2cc(-c3ccccc3)nn2)CC1`, the growth in the test on SR leukemia was 57.9%; in the test on OVCAR-8 ovarian it was 74.9%; in the test on OVCAR-4 ovarian it was 18%; with IGROV1 ovarian, 82.7%; in the test on OVCAR-3 ovarian, 86.6%; with HS 578T breast it was 84.1%. Further, the growth in the test on NCI/ADR-RES ovarian was 76.9%; with T-47D breast it was 41.1%; in the test on BT-549 breast it was 58.1%; in the test with MDA-MB-435 melanoma it was 85.2%; in the test on SW-620 colon, 93.8%; with MCF7 breast, 65.5%. Also, the growth in the test with HCT-116 colon was 74.1%; in the test on HCC-2998 colon, 88.4%; in the test with KM12 colon it was 88.9%.
Consider `CC(C)[C@H]1CCC2=C3CC[C@]45OC(=O)[C@@]6(CCC(C)(C)C[C@H]64)CC[C@@]5(C)[C@]3(C)CC[C@@]21C`, for which the growth was 60.3% [100 µM] in the test on SR leukemia; 70.3% [100 µM] in the test on OVCAR-8 ovarian; 75.3% [100 µM] with SK-OV-3 ovarian; 61% [100 µM] in the test on IGROV1 ovarian; 80.2% [100 µM] in the test with OVCAR-3 ovarian; 61.6% [100 µM] with HS 578T breast. The growth was 81.9% [100 µM] with NCI/ADR-RES ovarian; 53.9% [100 µM] with T-47D breast; 82.1% [100 µM] in the test with BT-549 breast; 78.5% [100 µM] in the test with MDA-MB-435 melanoma; 78.7% [100 µM] in the test on SW-620 colon; 61.2% [100 µM] in the test with MCF7 breast. In addition, the growth in the test on HCT-116 colon was 51.6% [100 µM]; in the test on HCC-2998 colon, 97.9% [100 µM]; in the test on KM12 colon it was 76% [100 µM].
On to `O=C(C[n+]1ccn(CC(OCc2ccc(Cl)cc2Cl)c2ccc(Cl)cc2Cl)c1)c1ccc(F)cc1` (stereo unspecified), for which the growth with SR leukemia is -52.9% (active); in the test with OVCAR-8 ovarian, -90.5% (active); in the test on OVCAR-5 ovarian, -93.4% (active); in the test with OVCAR-4 ovarian, -96.2% (active); in the test with SK-OV-3 ovarian it was 26.3%; in the test with OVCAR-3 ovarian it was -93% (active). In addition, the growth in the test with HS 578T breast is -57.1% (active); with NCI/ADR-RES ovarian it was 103%; in the test on T-47D breast, -71.6% (active); in the test with BT-549 breast, -94.9% (active); in the test on MDA-MB-435 melanoma, -92.5% (active); with SW-620 colon, -89.9% (active). In addition, the growth with MCF7 breast was -84% (active); in the test with HCT-116 colon, -97.1% (active); in the test on HCC-2998 colon, -94.6% (active); with KM12 colon, -89.1% (active).
Regarding `N#Cc1c(N2CCOCC2)nc(=S)[nH]c1-c1ccco1`, the growth in the test on SR leukemia is 17.8%; with OVCAR-4 ovarian it was 66.2%; in the test with SK-OV-3 ovarian it was 55%; with IGROV1 ovarian it was 20.7%; with OVCAR-3 ovarian it was 64.7%; in the test on NCI/ADR-RES ovarian, 40.2%. Besides, the growth in the test on T-47D breast is 18.9%; with BT-549 breast, 60.4%; in the test with MDA-MB-435 melanoma, 86.3%; in the test on SW-620 colon it was 83.8%; with MCF7 breast, 26.7%; in the test on HCT-116 colon, 82.4%. The growth with HCC-2998 colon was -21% (active); in the test on KM12 colon it was 65.3%.
Turning to `O=C(CCCCCCSc1nc(-c2ccc(Cl)cc2)cc(-c2ccc(Cl)cc2)n1)NO`, the growth with SR leukemia was 5.47% (active); in the test with OVCAR-8 ovarian it was 20.5%; with OVCAR-5 ovarian it was 39.4%; with OVCAR-4 ovarian it was 35.9%; in the test with SK-OV-3 ovarian, 17.4%; with IGROV1 ovarian, 27.6%. Moreover, the growth in the test on OVCAR-3 ovarian was 22.9%; in the test on HS 578T breast, 69.5%; in the test with NCI/ADR-RES ovarian, 3.91% (active); with T-47D breast, 13.2%; in the test with MDA-MB-435 melanoma, 43.5%; in the test on SW-620 colon, 35.8%. The growth with MCF7 breast was 14.5%; with HCT-116 colon, 18.4%; in the test on HCC-2998 colon, 78.7%; in the test with KM12 colon, 47.4%.
In the case of `CC/C=C(\C)C(CCC)(CN=O)C(=O)OCC` (stereo unspecified), the growth in the test on SR leukemia is 87.6%; with OVCAR-8 ovarian, 105%; with OVCAR-5 ovarian it was 113%; in the test on OVCAR-4 ovarian, 110%; with SK-OV-3 ovarian it was 99.9%; with IGROV1 ovarian, 118%. Further, the growth in the test with OVCAR-3 ovarian was 127%; in the test with HS 578T breast it was 143%; in the test with NCI/ADR-RES ovarian, 108%; with BT-549 breast, 112%; with MDA-MB-435 melanoma, 117%; with SW-620 colon, 109%. In addition, the growth in the test with HCT-116 colon is 92.2%; with HCC-2998 colon, 96.2%; in the test with KM12 colon, 112%.
`COc1cc2c(cc1OC(C)=O)C(=O)CCCC2`: the growth in the test with SR leukemia was 121%; with OVCAR-8 ovarian it was 98.3%; with OVCAR-5 ovarian it was 103%; in the test on OVCAR-4 ovarian, 95.1%; in the test on SK-OV-3 ovarian, 117%; in the test with IGROV1 ovarian, 78.8%. Further, the growth in the test on OVCAR-3 ovarian is 114%; in the test with NCI/ADR-RES ovarian, 97.7%; with T-47D breast it was 101%; with MDA-MB-435 melanoma, 102%; in the test with SW-620 colon it was 95.8%; in the test on MCF7 breast, 92.3%. The growth is 82.6% in the test on HCT-116 colon, -10.1% (active) in the test with HCC-2998 colon and 106% in the test with KM12 colon.
For the molecule `CCc1cccc(Cl)c1`, the growth with SR leukemia is 103%; with OVCAR-8 ovarian, 104%; in the test on OVCAR-5 ovarian, 105%; with SK-OV-3 ovarian it was 107%; in the test on IGROV1 ovarian, 100%; in the test on HS 578T breast it was 118%. The growth is 103% with NCI/ADR-RES ovarian; 107% in the test with T-47D breast; 92% in the test with BT-549 breast; 107% in the test with MDA-MB-435 melanoma; 111% with SW-620 colon; 99.4% with MCF7 breast. Further, the results for the growth in the test on HCT-116 colon, with HCC-2998 colon and in the test on KM12 colon were 104%, 106% and 101%, respectively.
Take `CC(=O)CC(=O)SC1=NCCS1`: the growth in the test on SR leukemia was 102%; with OVCAR-8 ovarian, 99.3%; with OVCAR-5 ovarian it was 117%; in the test with OVCAR-4 ovarian, 109%; in the test with SK-OV-3 ovarian, 112%; in the test with OVCAR-3 ovarian it was 113%. Besides, the growth with NCI/ADR-RES ovarian was 113%; in the test with T-47D breast it was 104%; in the test with BT-549 breast it was 116%; in the test with MDA-MB-435 melanoma, 106%; in the test with SW-620 colon it was 97.7%; with MCF7 breast, 108%. In addition, the growth with HCT-116 colon was 116%; in the test on HCC-2998 colon, 112%; in the test with KM12 colon, 102%.
